In the library only some 8.6% were active in any assay of this set; here they are far more common.
MARV entry inh – qHTS for Inhibitors of binding or entry into cells for Marburg Virus; Marburg virus pseudotype entry/binding inhibition, cell-based; Potency, µM (series often up to 49.2 µM), for the others: at the top dose activity change, negative = inhibition, actives largely listed as inhibitors; actives 6.5% (n = 18,000); AID 720532, 2013
LASV entry inh – qHTS for Inhibitors of binding or entry into cells for Lassa Virus. Lassa virus pseudotyped entry inhibition, cell-based qHTS. Potency, µM (doses to about 49.2 µM), inactives show top-dose activity change, negative = inhibition, actives largely listed as inhibitors. actives 4.1% (n = 18,000). AID 720533, 2013
* hit, by the source's call; [ ] = another dose, or the depositor's remark. Calls come from the whole dose curve; tested in HEK293 cells. % is set by controls: 0 for no effect and ±100 for the full control effect; potency is the fitted concentration of half-maximal effect.

`C=CCCCN1C=C(C(C)=O)C(c2ccccc2)NC1=O` (centres undefined) gave MARV entry inh 18.2%[8.59 µM] and LASV entry inh 27.8%[8.59 µM].
Screening COC(=O)N[C@@H](C=Cc1ccccc1)C(C(=O)OC)=C(C)NCc1ccccc1 returned MARV entry inh -22.2%[8.59 µM] and LASV entry inh -11.6%[8.59 µM].
CNC(=O)[C@@H]1C[C@@H](NCc2cccc(Oc3ccccc3)c2)CN1C(C)C was read as MARV entry inh 10µM* and LASV entry inh 3.0%.
`COC(=O)[C@@]1(C=C2c3ccc(F)cc3[C@@H](OC)[C@@H]2C)[C@@H]2c3ccccc3O[C@@H]21` gave MARV entry inh inconclusive and LASV entry inh 1.5%[8.59 µM].
Screening CN1[C@@H]2CC[C@H]1CC(OC(c1ccc(F)cc1)c1ccc(F)cc1)C2 (some centres undefined) returned MARV entry inh 7.94µM* and LASV entry inh 14.1µM*.
`CCOC(=O)C1=CC2(CC)CCCN3CCc4c(n1c1ccccc41)C32` (centres undefined) gave MARV entry inh -14.7% and LASV entry inh inconclusive.
`COC(=O)N[C@H](C(C(=O)OC)=C(C)NCc1ccccc1)c1cccc(F)c1` gave MARV entry inh -11.0%[8.59 µM] and LASV entry inh 4.2%[8.59 µM].
FC(F)(F)c1cc(NC(=S)NC(c2ccccc2)c2ccccc2)cc(C(F)(F)F)c1 was read as MARV entry inh inconclusive and LASV entry inh -43.6%.
`COC(=O)C1=C(C(=O)OC)[C@@H]2N(C)c3ccccc3[C@@]23C[C@@H](CO)N(C(=O)NC2CCCCC2)C3=N1` gave MARV entry inh -1.9%[8.59 µM] and LASV entry inh -2.9%[8.59 µM].
For COC(=O)N[C@H](CC(C)=O)c1ccc(F)cc1 the results were MARV entry inh 35.8%[8.59 µM] and LASV entry inh 1.4%[8.59 µM].
For COC(=O)C1=C(C)N(Cc2ccccc2)C(=NCc2ccc(OC)cc2)NC1c1ccccc1 (centres undefined) the results were MARV entry inh -17.6%[8.59 µM] and LASV entry inh 0.7%[8.59 µM].
Cc1ccc(OCC(O)C(C)NC(C)C)c2c1CCC2 (centres undefined) was read as MARV entry inh 12.6µM* and LASV entry inh inconclusive.
CNc1nc(-c2ccc(N(C)C)cc2)nc2ccccc12 was read as MARV entry inh 17.8µM* and LASV entry inh -6.8%.
Screening C[C@H](CO)NS(=O)(=O)c1cccc(Cl)c1F returned MARV entry inh 18.7% and LASV entry inh 14.1%.
`CC(=O)O[C@H]1C[C@H](O[C@H]2[C@@H](O)C[C@H](O[C@H]3[C@@H](O)C[C@H](O[C@H]4CC[C@@]5(C)[C@H](CC[C@@H]6[C@@H]5C[C@@H](O)[C@]5(C)[C@@H](C7=CC(=O)OC7)CC[C@]65O)C4)O[C@@H]3C)O[C@@H]2C)O[C@H](C)[C@H]1O[C@@H]1O[C@H](CO)[C@@H](O)[C@H](O)[C@H]1O` gave MARV entry inh inconclusive and LASV entry inh 0.0501µM*.
CC[C@@H]1/C=C/C=C/C[C@H](C)[C@@H](O)[C@](C)(O)C(=O)[C@H](C)[C@@H](O)[C@H](C)C(=O)[C@H](C)[C@@H](O)[C@H](C)/C=C/C(=O)O[C@H]2[C@@H](C)[C@@H](CC1)O[C@@]1(CC[C@@H](C)[C@@H](C[C@H](C)O)O1)[C@@H]2C was read as MARV entry inh 10µM* and LASV entry inh 39.8µM*.
For Cc1cc(=O)oc2cc(NC(=O)[C@H](CCCCN)NC(=O)[C@H](CC3CCCCC3)NC(=O)OCC3c4ccccc4-c4ccccc43)ccc12 the results were MARV entry inh 10µM* and LASV entry inh inconclusive.
Screening C[C@]12O[C@H](C[C@]1(O)CO)n1c3ccccc3c3c4c(c5c6ccccc6n2c5c31)CNC4=O returned MARV entry inh 1µM* and LASV entry inh 11.2µM*.
For COc1cc([C@@H]2c3cc4c(cc3[C@@H](OC3OC5COC(C)OC5C(O)C3O)[C@H]3COC(=O)[C@H]23)OCO4)cc(OC)c1O (some centres undefined) the results were MARV entry inh inconclusive and LASV entry inh 7.94µM*.
CO[C@H]1C[C@H](O[C@@H]2/C(C)=C/C[C@@H]3C[C@@H](C[C@]4(CC[C@H](C)[C@@H](C5CCCCC5)O4)O3)OC(=O)[C@@H]3C=C(C)/C(=N/O)[C@H]4OC/C(=C\C=C\[C@@H]2C)[C@]43O)O[C@@H](C)[C@@H]1O was read as MARV entry inh 6.6% and LASV entry inh -13.5%.
Clc1ccccc1C(c1ccccc1)(c1ccccc1)n1ccnc1 was read as MARV entry inh 11.2µM* and LASV entry inh 12.6µM*.
COc1ccc(O[C@H]2C=C[C@@H](c3ccccc3)O[C@H]2COC(=O)CCC(C)=NO[C@H](C)c2cn([C@@H]3COC[C@@H]3O)nn2)cc1 was read as MARV entry inh -3.3%[8.59 µM].
`COc1cc2c(c(OC)c1)[C@H](C=Cc1ccccc1)[C@@H]([C@H](O)CO)OC2` gave MARV entry inh 17.0%[8.59 µM] and LASV entry inh 0.5%[8.59 µM].
FC(F)(F)c1ccccc1-c1ccc2ncnc(NC3CCNCC3)c2c1 was read as MARV entry inh 11.2µM* and LASV entry inh -18.6%.
Screening O=C1N(Cc2ccc(F)cc2)c2ccccc2[C@@]12O[C@H](COc1ccccc1)CC1CCCC12 (some centres undefined) returned MARV entry inh 106.2%[8.59 µM] and LASV entry inh 41.1%[8.59 µM].
`NCCCCCCCCCCNS(=O)(=O)c1cccc2c(Cl)cccc12` gave MARV entry inh 9.5% and LASV entry inh inconclusive.
For CCN1C(N(C)CCc2c[nH]c3ccccc23)=NC(c2cccc(C(F)(F)F)c2)C(C(=O)OC)=C1C (centres undefined) the results were MARV entry inh inconclusive and LASV entry inh -23.1%[8.59 µM].
O=S(=O)(O)c1ccc2c(c1)-c1nc-2nc2[nH]c(nc3nc(nc4[nH]c(n1)c1ccc(S(=O)(=O)O)cc41)-c1ccc(S(=O)(=O)O)cc1-3)c1ccc(S(=O)(=O)O)cc21 was read as MARV entry inh 1.26µM* and LASV entry inh inconclusive.
For O=C(O)c1cc2ccccc2[nH]1 the results were MARV entry inh 3.5% and LASV entry inh -0.1%.
For C=CCOC(=O)N[C@H](c1ccccc1)[C@H](C)C=CCC(=O)OC the results were MARV entry inh 9.3%[8.59 µM] and LASV entry inh 6.7%[8.59 µM].
For C[C@@H]1[C@H](O)[C@@H](C)/C=C/C=C\C=C\C=C\C=C\C=C\C=C\[C@H](O[C@@H]2O[C@H](C)[C@@H](O)[C@H](N)[C@@H]2O)C[C@@H]2O[C@](O)(C[C@@H](O)C[C@@H](O)[C@H](O)CC[C@@H](O)C[C@@H](O)CC(=O)O[C@H]1C)C[C@H](O)[C@H]2C(=O)O (stereo in doubt) the results were MARV entry inh 18.3% and LASV entry inh -1.3%.
`C[C@H]1CC[C@H]2C(=O)N(Cc3ccc(Cl)cc3)C[C@H](O)CN2[C@H]1c1ccc(Br)cc1` gave MARV entry inh -2.2%[8.59 µM] and LASV entry inh 10.1%[8.59 µM].
For COc1cc(-c2coc3cc(OC)c(OC)c(OC)c3c2=O)cc(OC)c1OC the results were MARV entry inh 1.9% and LASV entry inh -11.1%.
For CCc1cc2c(nc1CC)CCN(CCC(C)=NO[C@@H]1O[C@H](COC(C)=O)[C@@H](OC(C)=O)[C@H](OC(C)=O)[C@@H]1OC(C)=O)C2 the results were MARV entry inh -19.1%[8.59 µM] and LASV entry inh 5.4%[8.59 µM].
`COc1cccc(CO[C@H]2C=C[C@@H](c3ccccc3)O[C@H]2CBr)c1` gave MARV entry inh 31.3%[8.59 µM] and LASV entry inh 23.9%[8.59 µM].
`O=C1NC(=S)NC(=O)C1C(=O)Nc1ccccc1` gave MARV entry inh 10.1% and LASV entry inh -4.7%.
`CCOC(=O)[C@@]1([C@@H](NC(=O)OC)c2ccccc2)CCCC1=O` gave MARV entry inh 12.0%[8.59 µM] and LASV entry inh -1.8%[8.59 µM].
Screening COc1ccc(CN2CCN(C(c3ccc(F)cc3)c3ccc(F)cc3)CC2)c(OC)c1OC returned MARV entry inh 10µM* and LASV entry inh 22.4µM*.

Source: PubChem BioAssay
